Experimental data as given in the supplement of paper PMC9694430.

What was measured:
Test in all cases: thermal shift delta Tm vs DMSO control; higher = stronger stabilization (binding)
Conditions in all cases: 12.5 µM; protein concentration 2 µM
[1] = test system: LOC_OS01G01410-cb001
In short: (§1)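 Heating from 25°C to 95°C at 0.05°C/s, fluorescence was recorded for 19.5 μl wells of 2 μM E. coli-expressed, purified rice kinase domain in 100 mM potassium phosphate pH 7.5, 150 mM NaCl, 10% glycerol and 5 × SYPRO Orange with compound in DMSO. Boltzmann fits gave melting temperatures for this differential scanning fluorimetry assay. The shift reported is the mean of three replicates against the DMSO-only protein.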

[2] = test system: LOC_OS01G02750-cb003
In short: as §1

[3] = test system: LOC_OS01G10900-cb004
In short: as §1

[4] = test system: LOC_OS01G13800-cb001
In short: as §1

[5] = test system: LOC_OS01G14860-cb001
In short: as §1

[6] = test system: LOC_OS01G21960-cb002
In short: as §1

[7] = test system: LOC_OS01G39600-cb002
In short: as §1

[8] = test system: LOC_OS01G48390-cb002
In short: as §1

[9] = test system: LOC_OS01G51400-cb002
In short: as §1

[10] = test system: T1, LOC_OS01G52050-cb004
T1 sequence (whole entry): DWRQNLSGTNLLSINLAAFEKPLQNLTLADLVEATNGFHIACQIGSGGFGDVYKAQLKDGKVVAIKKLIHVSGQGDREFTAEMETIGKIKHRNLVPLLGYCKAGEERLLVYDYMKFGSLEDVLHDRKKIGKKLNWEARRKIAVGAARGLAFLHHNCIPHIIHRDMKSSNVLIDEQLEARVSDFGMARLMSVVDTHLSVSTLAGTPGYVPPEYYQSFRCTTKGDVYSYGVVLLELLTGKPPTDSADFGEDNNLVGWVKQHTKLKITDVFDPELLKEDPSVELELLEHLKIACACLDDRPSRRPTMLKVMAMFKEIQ
In short: as §1

[11] = test system: LOC_OS01G57100-cb003
In short: as §1

[12] = test system: LOC_OS01G60330-cb001
In short: as §1

[13] = test system: LOC_OS01G60700-cb002
In short: as §1

[14] = test system: LOC_OS01G63280-cb003
In short: as §1

[15] = test system: LOC_OS01G67340-cb003
In short: as §1

[16] = test system: LOC_OS01G70970-cb002
In short: as §1

[17] = test system: LOC_OS02G07810-cb001
In short: as §1

[18] = test system: LOC_OS02G08530-cb003
In short: as §1

[19] = test system: LOC_OS02G14120-cb001
In short: as §1

[20] = test system: LOC_OS02G17970-cb001
In short: as §1
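Also: purified Escherichia coli-expressed rice kinase domain construct.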

Row | SMILES | thermal shift delta Tm [1] [°C] | thermal shift delta Tm [2] [°C] | thermal shift delta Tm [3] [°C] | thermal shift delta Tm [4] [°C] | thermal shift delta Tm [5] [°C] | thermal shift delta Tm [6] [°C] | thermal shift delta Tm [7] [°C] | thermal shift delta Tm [8] [°C] | thermal shift delta Tm [9] [°C] | thermal shift delta Tm [10] [°C] | thermal shift delta Tm [11] [°C] | thermal shift delta Tm [12] [°C] | thermal shift delta Tm [13] [°C] | thermal shift delta Tm [14] [°C] | thermal shift delta Tm [15] [°C] | thermal shift delta Tm [16] [°C] | thermal shift delta Tm [17] [°C] | thermal shift delta Tm [18] [°C] | thermal shift delta Tm [19] [°C] | thermal shift delta Tm [20] [°C]
1 | CN1CCC(Nc2nc(Nc3ccc(Oc4ccccc4)cc3)c3c(=O)[nH]cc(Br)c3n2)CC1 | 1.56 | 2.82 | 0.27 | 0.59 | 2.99 | 2.71 | 0.76 | 2.51 | 0.72 | 4.93 | 1.9 | 3.13 | 1.69 | 0.86 | 1.7 | 3.58 | 0.79 | 3.25 | 3.98 | 0.52
2 | Cc1n[nH]c2ncc(C(=O)N3CCC[C@H]3c3ccc(Cl)cc3)cc12 | 0.63 | 0.98 | 0.41 | 0.18 | 4.68 | 0.38 | 0.88 | 0.19 | 0.21 | 3.46 | 0.92 | 0.11 | 0.24 | 0.09 | 0.25 | 0.34 | -0.7 | 1.34 | 1.35 | 0.38
3 | COc1cc2nccc(Oc3ccc(NC(=O)NC4CC4)c(Cl)c3)c2cc1C(N)=O [Lenvatinib (E7080)] | 1.14 | 1.17 | 0.52 | 0.29 | 0.28 | 0.62 | -0.02 | 0.47 | 0.04 | 0.33 | -0.21 | 1.52 | 1.38 | 0.36 | -0.21 | 0.67 | 0.65 | 1.11 | 0.02 | 0.27
4 | COc1cc2nccc(Oc3ccc(NC(=O)c4cn(C(C)C)c(=O)n(-c5ccc(F)cc5)c4=O)cc3F)c2cc1OC | 0.17 | 1.65 | -0.15 | 0.61 | 0.98 | 0.2 | 0.41 | 0.32 | 0.13 | 4.45 | 0.85 | 0.41 | 0.47 | -0.09 | 0.68 | 0.8 | -0.36 | 0.66 | 8.24 | 1.66
5 | CN(c1ccccc1CNc1nc(Nc2ccc3c(c2)CC(=O)N3)ncc1C(F)(F)F)S(C)(=O)=O | 2.5 | 7.01 | 2.35 | 0.34 | 5.2 | 2.72 | 8.33 | 3.62 | 1.93 | 8.95 | 2.5 | 2.26 | 1.26 | 6.35 | 3.07 | 9.4 | 1.12 | 2.68 | 8.26 | 0.68
6 | CC[C@@](C)(Nc1ccnc(-c2c[nH]c3ncccc23)n1)C(=O)NCC(F)(F)F [Decernotinib (VX-509)] | 0.58 | 1.32 | -0.38 | 0.4 | 0.78 | 3.1 | -0.05 | 1.08 | 0.22 | 0.18 | 2.18 | 0.73 | 0.67 | 0.95 | 0.62 | 0.36 | 0.36 | 0.65 | 5.49 | 0.86
7 | Cc1c(C(=O)Nc2ccc(Oc3ccnc4[nH]cc(-c5ccccc5)c34)c(F)c2)c(=O)n(-c2ccc(F)cc2)n1C | 0.66 | 2.79 | 1.91 | 0.84 | 0.67 | 1.55 | 2.37 | 1.72 | 0.78 | 2.8 | 1.48 | 5.65 | 1.25 | 5.92 | 1.81 | 1.29 | 0.68 | 3.76 | 6.85 | 1.44
8 | C=CC(=O)Nc1cc(Nc2nccc(-c3cn(C)c4ccccc34)n2)c(OC)cc1N(C)CCN(C)C [Osimertinib (AZD9291)] | 0.41 | 0.94 | 0.45 | -0.53 | 0.01 | 0.34 | 0.02 | -0.33 | 0.43 | 0.11 | -0.15 | 1.07 | 1.16 | 0.43 | 0.42 | 0.32 | 0.03 | 3.79 | 3.74 | -0.32
9 | Cc1nc(N)sc1-c1ccnc(Nc2ccc(N3CCOCC3)cc2)n1 | 5.75 | 10.4 | 1.74 | 0.29 | 2.6 | 2.06 | 3.24 | 2.34 | 0.68 | 6.52 | 1.88 | 3.15 | 0.88 | 0.17 | -0.01 | 1.58 | 0.79 | 2.22 | 8.9 | -0.16
10 | Cc1cc(Nc2ncc(Cl)c(Nc3ccccc3S(=O)(=O)C(C)C)n2)c(OC(C)C)cc1C1CCNCC1 [Ceritinib (LDK378)] | 0.47 | 1.1 | 0.21 | -0.57 | 0.83 | 0.34 | 2.1 | 0.85 | 0.35 | 0.22 | 1.94 | 0.68 | 1.4 | 0.34 | 0.19 | 0.94 | 0.36 | 5.56 | 1.28 | 0.2
11 | OCCn1cc(-c2ccc3c(c2)CC/C3=N\O)c(-c2ccncc2)n1 | 0.98 | -2.29 | 0.31 | 0.39 | 0.01 | 0.47 | 0.93 | 0.73 | 0.39 | -0.04 | 0.82 | 1.25 | 0.99 | 0.67 | -0.31 | 0.26 | 1.43 | 1 | 0.49 | 0.48
12 | Cn1cnc(N)c2ncnc1-2 [3-Methyladenine (3-MA)] | 0.6 | 5.26 | 0.17 | -0.02 | -0.3 | 0.32 | 0.46 | 1.12 | 0.76 | 0.09 | 1.89 | 1.27 | 0.77 | 0.22 | -0.29 | 0.22 | 0.96 | 1.08 | 0.61 | 0.34
